Only some compounds are listed: those with a hit (about 2.4% of all), similar ones and a draw of the others.
Cruzain Triton = blocks cruzain activity in presence of Triton detergent; P25779; purified cruzain, Z-FR-AMC fluorescence, 0.01% Triton; Potency, µM, for the others: max response, negative = inhibition, hits mostly inhibitors; 200,000 tested, 0.43% active;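 further: plate controls were neutral wells for no effect and buffer without enzyme for full effect; nearly all actives have a fitted effect of over 40% in size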
Target sequence (P25779 123-467 limits assumed): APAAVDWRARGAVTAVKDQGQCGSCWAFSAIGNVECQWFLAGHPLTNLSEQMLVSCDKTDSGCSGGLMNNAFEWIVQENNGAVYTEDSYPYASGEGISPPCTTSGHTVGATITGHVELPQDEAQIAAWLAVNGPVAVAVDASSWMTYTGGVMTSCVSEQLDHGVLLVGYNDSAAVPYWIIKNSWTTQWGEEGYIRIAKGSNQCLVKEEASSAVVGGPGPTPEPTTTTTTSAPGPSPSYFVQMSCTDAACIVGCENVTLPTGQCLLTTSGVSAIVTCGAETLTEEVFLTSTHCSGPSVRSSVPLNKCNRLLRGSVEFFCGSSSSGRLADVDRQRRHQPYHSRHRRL
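Steps: dispense cruzain (1.5 nM final) in acetate buffer pH 5.5 with DTT and 0.01% Triton X-100; pin-transfer compounds; incubate 15 min RT; add Z-FR-AMC (2 uM final); read fluorescence every 30 s, using the 60 s intensity change.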
Cruzain noTriton = cruzain (T. cruzi) inhibition without detergent; P25779; purified cruzain, Z-FR-AMC fluorescence, no detergent; Potency, µM, inactives show max response, negative = inhibition, actives largely listed as inhibitors; 200,000 tested, 2.3% active;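 further: plate controls were enzyme without inhibitor for no effect and buffer without enzyme for full effect; nearly all actives have a fitted effect of over 40% in size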
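Detergent-free condition (0.00005% Triton X-100) in acetate buffer pH 5.5 with DTT. 1.5 nM enzyme and compound were pre-mixed 15 min, then 2 uM Z-FR-AMC substrate added; reaction progress from fluorescence change between first and third reads (60 s).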
The depositor's hits bear a star. The call rests on the fitted dose curve; in most records, active means well fitted curve in the direction sought with a large enough effect; inconclusive means small, poorly fitted or top-dose-only effect, or another doubt; inactive means no such curve, though single readings can be large; an effect the other way counts as inactive or inconclusive. Potency means the concentration at half of the fitted maximal effect.

What do the screens show for `CCOCCCNC(=S)NCCNc1nc2ccc(C)cc2cc1C#N`?
Cruzain Triton: -3%; Cruzain noTriton: 4%

Results for CCOc1ccccc1C1C(C(=O)N2CCCCC2)=C(C)Nc2nc3ccccc3n21 (stereo not given) ?
Cruzain Triton: -2%; Cruzain noTriton: 9%

How did COCCn1c(C)cc(O)c(C(c2ccccc2OC)N2CCCCC2)c1=O (stereo not given) do in these assays?
Cruzain Triton: 2%; Cruzain noTriton: 8%

How did O=[N+]([O-])c1cc(-c2cnc3ccccc3n2)ccc1Oc1ccc(Br)cc1 do in these assays?
Cruzain Triton: 0%; Cruzain noTriton: 25µM*

How did CCOc1ccc(-c2c(C)nn3c(C)c(C(=O)NCCc4ccccc4)cnc23)cc1OCC do in these assays?
Cruzain Triton: -3%; Cruzain noTriton: -8%

Results for CCCCc1ccc(NC(=O)COc2cccc3c(=O)n(C)ccc23)cc1 ?
Cruzain Triton: -2%; Cruzain noTriton: 20µM*

What do the screens show for `O=[N+]([O-])c1ccccc1N/N=C\c1ccccc1Cl`?
Cruzain Triton: -3%; Cruzain noTriton: 20µM*

Results for COc1cccc(C(=O)Nc2ccc3nc(SCCOc4ccccc4)sc3c2)c1 ?
Cruzain Triton: -3%; Cruzain noTriton: -6%

What do the screens show for `CCc1ccc(NCc2cc3cc4c(cc3n(CC(=O)Nc3ccc(F)cc3)c2=O)OCCO4)cc1`?
Cruzain Triton: -8%; Cruzain noTriton: 20µM*

What do the screens show for `CCCCCn1c(N)c(-c2nc3ccccc3o2)c2c([N+](=O)[O-])nn(CC)c(=O)c21`?
Cruzain Triton: -5%; Cruzain noTriton: 10µM*

What do the screens show for `O=C(COC(=O)/C=C/c1ccc2c(c1)OCO2)Nc1ccc(S(=O)(=O)N2CCCC2)cc1`?
Cruzain Triton: -9%; Cruzain noTriton: 32µM*

How did CCCCNC(=O)CC1Nc2ccccc2NC1=O (stereo not given) do in these assays?
Cruzain Triton: -3%; Cruzain noTriton: 5%

Results for COc1cc(OC)c2c(c1)OC(c1ccccc1)CC2=O (stereo not given) ?
Cruzain Triton: -4%; Cruzain noTriton: inconclusive

What do the screens show for `COc1ccc(/C=C2/N=C(SCC(=O)Nc3cc(C)on3)N(c3ccccc3)C2=O)cc1`?
Cruzain Triton: 3%; Cruzain noTriton: 22%

What do the screens show for `Cc1ccc2nc(NC(=O)c3cccc(-c4cc5ccccc5oc4=O)c3)sc2c1`?
Cruzain Triton: -3%; Cruzain noTriton: 10µM*

Results for COC(=O)CNC(=O)[C@@]1(C)C=C[C@@H](Cc2ccccc2)N1C(C)=O ?
Cruzain Triton: 3%; Cruzain noTriton: 8%

Results for O=C(Nc1nc(=O)c2ccccc2s1)c1ccc(F)cc1 ?
Cruzain Triton: 1%; Cruzain noTriton: inconclusive

How did Cc1nn(-c2ccccc2)c(N2CCCC2)c1/C=N/n1cnc2scc(-c3ccccc3)c2c1=O do in these assays?
Cruzain Triton: -1%; Cruzain noTriton: -3%

Results for Cc1ccc(N)cc1[N+](=O)[O-] ?
Cruzain Triton: -2%; Cruzain noTriton: -6%

Results for CCc1sc(Nc2cccc(Cl)c2C)nc1-c1cc2cccc(OC)c2oc1=O ?
Cruzain Triton: 0%; Cruzain noTriton: 2%

What do the screens show for `O=C(Cn1c(C(=O)N2CCN(C3CCCCC3)CC2)cc2sccc21)c1ccccc1`?
Cruzain Triton: 3%; Cruzain noTriton: 0%

Results for CCOc1cc(/C=N/N=C(\N)c2nonc2N)cc(Br)c1OCc1cccc2ccccc12 ?
Cruzain Triton: 4%; Cruzain noTriton: 6.3µM*

How did O=C(CNC(=O)c1ccco1)OC(C(=O)c1ccccc1)c1ccccc1 (stereo not given) do in these assays?
Cruzain Triton: 6.3µM*; Cruzain noTriton: 7.9µM*

How did C/C(=N\NC(=O)c1ccc(CN(C)S(=O)(=O)c2ccc(C)cc2)cc1)c1ccc(OC(F)F)cc1 do in these assays?
Cruzain Triton: -2%; Cruzain noTriton: 4%

How did O=C(Nc1ccc(F)cc1F)c1cc(-c2ccc(Cl)cc2)on1 do in these assays?
Cruzain Triton: -1%; Cruzain noTriton: -3%

How did CC(Sc1nc(=O)cc(N)n1CCc1ccccc1)C(=O)Nc1ccccc1C#N (stereo not given) do in these assays?
Cruzain Triton: -12%; Cruzain noTriton: -12%

What do the screens show for `CCCCC1=CC2=C(c3ccco3)C(=O)C(C)(OC(=O)c3ccc(Cl)nc3)C(=O)C2=CO1` (stereo not given)?
Cruzain Triton: -9%; Cruzain noTriton: 1%

What do the screens show for `Cc1ccc(S(=O)(=O)NCC2CCC(C(=O)NCCc3ccc(Cl)cc3)CC2)cc1` (stereo not given)?
Cruzain Triton: 0%; Cruzain noTriton: 12%

How did COc1ccc(C(=O)Nc2cc(C(C)C)c(O)c(S(=O)(=O)c3ccc(OC)cc3)c2C)cc1 do in these assays?
Cruzain Triton: -1%; Cruzain noTriton: 25µM*

What do the screens show for `O=C(NC1CCCCC1)C(c1ccc(F)cc1)N(C(=O)Cc1ccsc1)c1ccc(F)cc1` (stereo not given)?
Cruzain Triton: 7%; Cruzain noTriton: -2%

How did CCOC(=O)N1CCc2c(sc3c2c(=O)n(-c2ccc(F)cc2)c(=O)n3CC(=O)c2ccccc2)C1 do in these assays?
Cruzain Triton: -3%; Cruzain noTriton: -4%

How did COc1ccc(Br)cc1CNC(=O)c1ccc2c(c1)N(Cc1ccc(C)cc1)CCS2 do in these assays?
Cruzain Triton: -5%; Cruzain noTriton: 10µM*

Results for COc1cc2nc(SCc3ccc(Cl)cc3Cl)n(Cc3cccs3)c(=N)c2cc1OC ?
Cruzain Triton: 0%; Cruzain noTriton: 7.9µM*

Results for O=S(=O)(c1ccc(F)cc1)c1nc(-c2ccco2)oc1Nc1ccc(F)cc1 ?
Cruzain Triton: -7%; Cruzain noTriton: inconclusive

Results for C=C(C)Cn1c(CCNC(=O)CCC)nc2ccccc21 ?
Cruzain Triton: -2%; Cruzain noTriton: 16µM*

How did Cc1ccccc1OCC(=O)NCCC(=O)O do in these assays?
Cruzain Triton: 1%; Cruzain noTriton: 1%

What do the screens show for `CCCCCCCCCCCCC/C=C/[C@@H](O)[C@H](CO)NC(=O)CCCCCCC`?
Cruzain Triton: -5%; Cruzain noTriton: 17%

Results for Cc1cc(N)ccc1-n1c(C)ccc1C ?
Cruzain Triton: -5%; Cruzain noTriton: -2%

How did CCOC(=O)c1ccc(NC(=O)c2cnn(-c3ccc(C)cc3C)c2C2CCN(C(=O)OC(C)(C)C)CC2)cc1 do in these assays?
Cruzain Triton: -5%; Cruzain noTriton: -4%

What do the screens show for `Cc1cc(C)c2nc3c(c([C@H](O)C4CCCCN4)c2c1)CC/C3=C/c1ccc(Cl)cc1` (stereo not given in full)?
Cruzain Triton: 6%; Cruzain noTriton: -1%

What do the screens show for `O=C(Nc1ncc(Cc2cccc(Cl)c2)s1)c1ccc([N+](=O)[O-])cc1`?
Cruzain Triton: -3%; Cruzain noTriton: inconclusive

What do the screens show for `CCC(=O)NCC(=O)OCC(=O)c1ccccc1`?
Cruzain Triton: -2%; Cruzain noTriton: 3%

What do the screens show for `CCn1c2ccc(C)cc2c2nnc(NN)nc21`?
Cruzain Triton: -17%; Cruzain noTriton: -24%

Results for O=c1nc(Nc2ccccc2)sc2ccc([N+](=O)[O-])cc12 ?
Cruzain Triton: -3%; Cruzain noTriton: 10µM*

Screening data: PubChem, National Center for Advancing Translational Sciences (NCATS)
